High-throughput results from PubChem.
In the library only some 10% were active in any assay of this set; here they are far more common.
SARS PLP yeast = blocks SARS-CoV papain-like protease in a yeast assay; S. cerevisiae expressing SARS-CoV PLpro, growth rescue; Potency, µM (doses to about 32.9 µM), without a hit: at the top dose activity, positive = growth rescue, most hits filed as activators; hit rate 0.19% among 330,000; also: 0% is about no effect; nearly all actives have a fitted effect of over 55% in size
NS1 function inh = inhibitors of influenza NS1 protein function | Potency, µM (top dose mostly 46.1 µM), without a hit: top-dose activity, positive = more growth | AID 2326 | hit rate 0.4% among 270,000; also: actives are rising curves; nearly all actives have a fitted effect of over 50% in size
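Growth recovery, yeast-based: influenza A NS1 expressed in S. cerevisiae causes slow growth, and suppressors are detected by OD600. The parent strain without NS1 is used as positive control.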
Pf growth 96h = P. falciparum growth inhibition at 96 hour, primary screen for plastid delayed-death inhibitors | P. falciparum luciferase reporter growth, 96 h | AID 504834 | hit rate 6.9% among 320,000 | Potency, µM (titrated, usually from 28.7 µM), for the others: at the top dose activity change, negative = inhibition, usual class: inhibitors; active = well fitted inhibition curve with a large enough effect; inconclusive = small, poorly fitted or top-dose-only effect, or another doubt; inactive = no such curve, though single readings can be large or run the other way; also: % is scaled to controls: 0 for no effect and ±100 for the full control effect
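Plates of compound plus infected erythrocytes (2% hematocrit, 0.05% parasitemia final) incubate 96 hours, 37 C, 5% CO2. Detection reagent added; reduced luminescence from the parasites' luciferase reporter flags inhibition.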
Pf growth 48h = inhibits P. falciparum growth in the first generation, 48 h | P. falciparum luciferase growth in erythrocytes, 48 h | Potency, µM (titrated, usually from 28.7 µM), inactives show at the top dose activity change, negative = inhibition, most hits filed as inhibitors | hit rate 5.9% among 310,000; active = well fitted inhibition curve with a large enough effect; inconclusive = small, poorly fitted or top-dose-only effect, or another doubt; inactive = no such curve, though single readings can be large or run the other way; also: % is scaled to controls: 0 for no effect and ±100 for the full control effect
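Luminescence readout; reporter = integrated firefly luciferase in P. falciparum. RBC culture at 2% hematocrit, 0.1% parasitemia final, 37 C/5% CO2; decreased signal taken as growth inhibition.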
Starred values were filed as active, the others as inactive; ? = inconclusive; . = no result given; [ ] = dose if it differs, or a comment. Unless noted, calls follow the shape of the full dose curve. Potency is read from the fitted curve at half-maximal effect.

SMILES	SARS PLP yeast	NS1 function inh	Pf growth 96h	Pf growth 48h
O=C(O)C1CCCCC1C(=O)NC1C2CC3CC(C2)CC1C3 (stereo unspecified)	3%	1%	359%	-5%
C/C(=N\Nc1nc(N2CCOCC2)nc(N2CCOCC2)n1)c1cccc([N+](=O)[O-])c1	-1%	.	9%	10µM*
COc1ccc2c(=O)c3c(=O)n(Cc4ccco4)c(-c4ccccc4)nc3oc2c1	-1%	-65%	.	12µM*
CC[n+]1c(/C=C2\C=C(C)CC(C)(C)C2)sc2ccccc21	1%	-12%	?	0.33µM*
CCOC(=O)C1=C(C)N=c2s/c(=C/c3cccc([N+](=O)[O-])c3O)c(=O)n2C1c1cc(OC)c(OC)c(OC)c1 (stereo unspecified)	0%	2%	?	1µM*
OCC[C@@H]1C[C@@H](O)[C@H](O)[C@]2(CCc3ccccc3CO2)O1	-3%	0%	21%	42%
CCCCCCCCCCCCCCCCOP(=O)([O-])OCC[N+](C)(C)C	.	.	7.6µM*	?
c1ccc2c(Nc3ccc(N4CCOCC4)cc3)nc(N3CCOCC3)nc2c1	3%	15%	-24%	?
CCN(Cc1ccccc1)C(=O)c1ccc(N(C)S(=O)(=O)c2ccc(C)cc2)cc1	-1%	.	?	15µM*
CC(=O)Nc1cccc(NC(=O)Cc2nc(-c3ccccc3)sc2-c2ccc(C)cc2)c1	-2%	?	?	?
FC(F)(F)C1=CC(c2ccc(Br)cc2)=NCCN1	-6%	6%	6.6µM*	?
CC(C)CC(=O)NC(=S)Nc1ccc(NC(=O)c2cccs2)cc1	7%	-6%	5.2µM*	.
CC(C)(C)c1ccc(S(=O)(=O)/C=C/C#N)cc1	.	-36%	.	.
Cc1ccc(C)c(CS(=O)(=O)c2cn(CC(=O)N3CCC(C)CC3)c3ccccc23)c1	-8%	-7%	5.2µM*	?
COc1ccccc1CNc1ncc(-c2ccc(F)cc2)n1C	-3%	11%	?	?
O=C(OCC(=O)N1CCN(c2ccccc2)CC1)c1ccc(O)cc1O	1%	14%	?	?
Cc1cc(C)c2c(N)c(C(=O)c3ccccc3Cl)sc2n1	0%	-1%	29%	18%
COc1ccc(NC(=O)C(NC(=O)c2ccc(C)cc2)c2ccccc2)cc1 (stereo unspecified)	.	-2%	?	?
O=C1Cc2cc(CCN3CCN(c4nsc5ccccc45)CC3)c(Cl)cc2N1	-5%	.	.	.
Cc1cc(-n2c(SCC(=O)NCCC3=CCCCC3)nc3n[nH]c(C)c3c2=N)ccc1Cl	-1%	0%	4.7µM*	?
CCOc1ccccc1NC(=O)CN1C(=O)COc2ccccc21	-1%	6%	12µM*	-11%
CCOc1ccc2nc(NC3=NCN(Cc4ccco4)CN3)nc(C)c2c1	4%	6%	15µM*	?
CCCC(C)NC(=O)CN1C(=O)NC2(CCc3ccccc32)C1=O (stereo unspecified)	-2%	7%	-5%	5%
COc1ccc(CNC(=O)c2[nH]c(C)c(C(C)=O)c2C)cc1	-2%	16%	?	15µM*
O=C(CSc1nnc2c(Cl)cc(C(F)(F)F)cn12)N(Cc1ccccc1)Cc1ccccc1	-22%	0%	?	-30%
SMILES	SARS PLP yeast	NS1 function inh	Pf growth 96h	Pf growth 48h
COC(=O)c1ccccc1NC(=O)COC(=O)c1ccco1	-5%	-29%	0%[5.75 µM]	4%
FC(F)(F)Oc1ccc(Nc2nc(N3CCOCC3)nc(N3CCOCC3)n2)cc1	1%	9%	12µM*	?
CC(C)n1c(O)c(N=NC(=O)CNC(=O)Cc2ccc(Cl)cc2)c2ccccc21	-19%	4%	-18%	-10%
COc1ccc(OCC(=O)NNc2c3ccccc3nc3ccccc23)cc1	-9%	4%	2.1µM*	7.4µM*
COc1ccc(S(=O)(=O)n2nc(-c3ccc(Cl)cc3)cc2N)cc1OC	10%	-1%	?	.
COc1cc(-n2c(C)nc3cc(C(=O)O)ccc32)cc(OC)c1OC	2%	.	41%	57%
CCc1ccc2c(c1)c1nnc(NN)nc1n2C	-2%	-5%	?	12µM*
NC[C@@H]1O[C@H](OC2[C@@H](CO)O[C@@H](OC3[C@H](O)[C@H](N)C[C@H](N)[C@H]3OC3O[C@H](CO)[C@@H](O)[C@H](O)[C@@H]3N)[C@H]2O)C(N)[C@H](O)[C@@H]1O (stereo partly specified)	.	.	0%	-13%
Cc1nc2sccn2c(=O)c1S(=O)(=O)NCc1ccccc1	0%	0%	62%	23%
FC(F)(F)C(Oc1nc(NC2CCCCC2)nc(N2CCOCC2)n1)C(F)(F)F	-13%	-81%	?	12µM*
Cc1cc(Nc2nnnn2-c2ccccc2)n(-c2ccc(Cl)cc2)n1	14%	5%	.	4.7µM*
Cc1ccc(C)c(CN2CCSCC2)c1	3%	-5%	3%	?
COc1ccc(OC)c(NC(=O)CSc2nnc(-c3cnccn3)n2C)c1	-2%	-8%	?	?
COc1ccc([C@H]2CC(=O)C=C(c3ccc(F)cc3OCc3ccccc3)C2)cc1OC	-6%	.	?	9.3µM*
CC(C)CN1C(=O)NC(NC(=O)c2cccs2)(C(F)(F)F)C1=O (stereo unspecified)	-5%	-2%	15%	2.3µM*
Cc1ccc(C(=O)NC(=S)Nc2ccc(NC(=O)c3cccs3)cc2)cc1[N+](=O)[O-]	9%	11%	9.3µM*	-1%
Cc1nn(-c2ccccn2)c(C)c1Oc1ccccc1O	10%	-11%	2.6µM*	.
O=C(Cc1cccs1)NCCN1CCOCC1	13%	18%	4.1µM*	-8%
Cc1ccc(-n2nc3c(=O)n(CCCC(=O)NCc4ccc(Cl)cc4)nc(C)c3c2C)cc1	3%	-1%	2%	?
Cc1nnsc1C(=O)N/N=C/c1ccccc1	-32%	-5%	?	7%
COc1ccccc1CNC(=O)c1[nH]c(C)c(C(C)=O)c1C	2%	0%	?	-39%
COc1ccc(NC(=O)CSCC(=O)Nc2nnc(C)s2)cc1	7%	.	-1%	-9%
COc1ccccc1CCNC(=O)CCSc1nc(-c2ccco2)cc(C(F)(F)F)n1	-11%	11%	-1%	8.3µM*
CC(=O)c1cc(C)ccc1OC(=O)c1cccnc1	-4%	1%	9.3µM*	-23%
COc1ccc2c(c1OC)C(=O)N1N=C(c3ccc(Br)cc3)CC21 (stereo unspecified)	-60%	-8%	-98%	?
CCn1cc(CN(C)C(=O)/C=C/c2ccc([N+](=O)[O-])cc2)c(C)n1	-8%	-6%	?	7%
COc1cccc(C2OC(=O)c3ccccc3N2C(C)=O)c1OC(C)=O (stereo unspecified)	5%	5%	12µM*	-7%
